# Source: PubChem
# Hits are enriched below; roughly 0.41% of the tested compounds scored in any of these assays.
# GAA glycogen mod – GAA glycogen-cleavage inhibition or activation; AID 2100; P10253; Potency, µM (titrated, usually from 76.4 µM), actives largely listed as inhibitors; recombinant GAA, glycogen substrate, Amplex Red glucose oxidase fluorescence; hit rate 0.38% among 300,000;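 also: the screen sought inhibitors and activators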
#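 qHTS, 1536-well; enzyme 4 nM final; cpd up to 77 uM; substrate bovine liver glycogen 30 ug; 50 mM citrate/phosphate pH 5.0, 0.01% Tween-20; 37 C, 40 min; Amplex Red detection 45 min RT; Hill fit → AC50.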
# aGal spleen mod – alpha-galactosidase A (human) modulation | P06280 | human spleen homogenate, 4MU-alpha-Gal fluorescence, 40 min | Potency, µM (highest dose often 80 µM), usual class: inhibitors | hit rate 0.008% among 240,000
#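 Human spleen homogenate (1 ug) was the enzyme source, with 4-methylumbelliferyl-alpha-D-galactopyranoside (1 mM final) in pH 5.0 citrate buffer with 0.01% Tween-20. Compounds were titrated; after 40 min at 37C, NaOH/glycine stop, 4-MU fluorescence read; AC50 from Hill fits.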
# N370S GC – inhibits or activates N370S mutant glucocerebrosidase. Potency, µM (titrated, usually from 59.4 µM), most hits filed as inhibitors. N370S GC spleen homogenate, 4MU-glucoside fluorescence. hit rate 0.092% among 330,000
# GAA spleen mod – inhibits or activates alpha-glucosidase in human spleen homogenate | P10253 | AID 2112 | hit rate 0.006% among 240,000 | human spleen homogenate, 4-MU-alpha-glucoside fluorescence | Potency, µM (top dose mostly 79.9 µM), actives largely listed as inhibitors
#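 Enzyme source: human spleen homogenate, 1 ug/well. Buffer 50 mM citric acid/K phosphate pH 5.0, 0.01% Tween-20. 4-MU-alpha-glucoside 1 mM; 37 C x 40 min; NaOH/glycine stop; fluorescence.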
# GAA inh – inhibitors of human lysosomal alpha-glucosidase; purified human GAA, 4-MU-alpha-glucoside fluorescence; hit rate 0.005% among 200,000; AID 1466; Potency, µM (titrated, usually from 76.9 µM), most hits filed as inhibitors; P10253
#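 Fluorogenic assay: 4 nM human alpha-glucosidase with 400 uM 4-methylumbelliferyl-alpha-D-pyranoside in 50 mM citrate/phosphate, 0.005% Tween-20, pH 5.0, 20 min at room temperature. Compounds tested up to 77 uM; AC50 from Hill fits.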
# GLA inh pH 4.5 – inhibitors of human alpha-galactosidase A at pH 4.5. P06280. purified enzyme, 4-MU-alpha-Gal fluorescence, pH 4.5. activity change, negative = inhibition, % at 105 µM. 230,000 tested, under 10 active. AID 1467
# Target sequence (P06280 whole entry, looked up): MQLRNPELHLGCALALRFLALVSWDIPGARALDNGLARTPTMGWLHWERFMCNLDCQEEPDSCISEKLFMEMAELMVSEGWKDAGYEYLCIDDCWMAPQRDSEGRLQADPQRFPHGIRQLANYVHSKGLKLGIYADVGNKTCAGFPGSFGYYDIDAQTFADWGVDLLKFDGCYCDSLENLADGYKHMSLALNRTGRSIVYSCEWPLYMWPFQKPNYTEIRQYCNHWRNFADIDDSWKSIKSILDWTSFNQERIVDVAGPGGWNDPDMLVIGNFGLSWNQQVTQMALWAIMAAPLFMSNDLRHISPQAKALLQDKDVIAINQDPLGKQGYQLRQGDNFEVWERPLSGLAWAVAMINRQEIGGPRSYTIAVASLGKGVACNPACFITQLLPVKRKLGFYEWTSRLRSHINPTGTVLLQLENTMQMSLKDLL
# Hits are given with their value; 0 = inactive; ? = inconclusive; - = no result shown; ! = not active in a repeat; [ ] = remark or other dose. Calls follow the shape of the dose curve; as a rule, active = well fitted curve in the direction sought with a large enough effect; inconclusive = small, poorly fitted or top-dose-only effect, or another doubt; inactive = no such curve, though single readings can be large; an effect the other way counts as inactive or inconclusive.
SMILES,GAA glycogen mod,aGal spleen mod,N370S GC,GAA spleen mod,GAA inh,GLA inh pH 4.5
COc1ccc(N/C=C2/Sc3ccccc3NC2=O)cc1,20µM,0,0,0,0,0
COc1ccc(OC)c(Cc2nnc(CCC(=O)NC(C3CC3)C3CC3)o2)c1,0,0,0,0,0,0
O=C1CCCC2=C1C(c1ccc(O)c(O)c1)Nc1ccc3ncccc3c12 (stereo unspecified),2.8µM,0,0,0,0,0
Cc1cccn2c(Nc3ccccc3)c(-c3ccc(N4CCOCC4)cc3)nc12,4µM,-,-,-,-,-
COc1ccc(C2SCC(=O)N2CCc2ccc(OC)c(OC)c2)cc1 (stereo unspecified),5.6µM,0,0,0,0,?
Oc1ccc(Nc2nc3ccccc3nc2Nc2ccc(O)cc2)cc1,20µM,0,4.5µM,0,0,0
CC(=O)Oc1ccc2c(C)cc(=O)oc2c1,0,?,?,?,?,?
O=C(CCC(=O)N1CCN(c2ccc(O)cc2)CC1)c1cccs1,11µM,0,0,0,-,0
CCOC(=O)CSc1nnc(Cc2ccccc2)n1CC1CCCO1 (stereo unspecified),0,0,0,0,0,0
CCOc1ccc(N(CC(=O)NCc2ccc(C)cc2)S(=O)(=O)c2c(C)[nH]c(=O)[nH]c2=O)cc1,0,-,?,-,-,-
C#CCOCCOCCOCCNc1nc(N2CCN(C(=O)CCCCCCCCCCNC(=O)[C@H]([C@@H](C)CC)n3cc(CCCCCN)nn3)CC2)nc(N2CCN(C(=O)CCCCCCCCCCNC(=O)[C@@H]([C@H](C)CC)n3cc(CCCCCN)nn3)CC2)n1,-,-,18µM,-,-,-
CCCCn1c(SCC(=O)c2ccc(O)c(O)c2)nc2ccsc2c1=O,28µM,0,0,0,0,0
C=C(C)c1cccc(C(C)(C)NC(=O)Nc2ccc(C(N)=O)cc2)c1,0,0,0,0,0,0
COc1cccc(NC(=O)CN(C)S(=O)(=O)c2ccc3c(c2)n(C)c(=O)c(=O)n3C)c1,0,-,0,-,-,-
O=C(c1ccncc1)c1ccc(N2CCN(C3CC(=O)N(Cc4cccs4)C3=O)CC2)cc1 (stereo unspecified),0,0,0,0,0,0
N#C/C(=C\c1ccc(O)c(O)c1)S(=O)(=O)c1ccccc1,7.1µM,0,0,0,0,0
CCc1ccc(CNc2ccc(N3CCN(C(C)=O)CC3)cc2)cc1,?,0,0,0,0,0
O=C(CSc1cccc[n+]1[O-])c1cc2ccccc2o1,?,0,0,0,0,0
CC(=O)Nc1ccc(N/C=C/C(=O)c2ccco2)cc1,0,0,0,0,0,0
CSc1ccc2c(c1)[C@H](N1CCN(C)CC1)Cc1ccccc1S2,-,0,13µM,0,-,0
Oc1ccccc1Nc1nc(NCc2ccccc2)c2ccccc2n1,7.1µM,0,11µM,0,0,0
CN1CCN(S(=O)(=O)c2cccc(C(=O)Nc3sc4c(c3-c3nc5ccccc5[nH]3)CCCC4)c2)CC1,0,0,11µM,0,0,0
O=C(Oc1cccc2c(O)cccc12)c1ccccc1,28µM,0,0,0,0,0
Cc1ccc(CNC(=O)CN(c2cc(C)cc(C)c2)S(=O)(=O)c2c(C)[nH]c(=O)[nH]c2=O)cc1,0,-,-,-,-,-
CCOc1ccc(N(CC(=O)Nc2c(C)cccc2C)S(=O)(=O)c2c(C)[nH]c(=O)[nH]c2=O)cc1,0,0,4.5µM,0,-,0
SMILES,GAA glycogen mod,aGal spleen mod,N370S GC,GAA spleen mod,GAA inh,GLA inh pH 4.5
COc1ccccc1NC(=S)N(CCCN1CCOCC1)Cc1cn(C)c2ccccc12,0,0,?,0,0,0
CCOc1ccc(N(CC(=O)Nc2cccc(C)c2C)S(=O)(=O)c2c(C)[nH]c(=O)[nH]c2=O)cc1,0,0,11µM,0,-,0
Cc1ccc(NS(=O)(=O)c2ccc3c(c2)CCN3C(=O)C2CC2)c(C)c1,0,-,-,-,-,-
Cc1c(CNCCc2ccc(S(N)(=O)=O)cc2)c(C(=O)O)c(C)n1Cc1ccc(Cl)cc1,50µM,-,-,-,-,-
CC(=O)Oc1ccc(OC(C)=O)c(S(=O)(=O)c2ccc(C)c(C)c2)c1,0,-,0,-,-,-
O=C(NNc1nc2c(F)cccc2s1)C1COc2ccccc2O1 (stereo unspecified),4.4µM,0,0,0,0,0
CCOC(=O)c1c(N)sc2c1CCCC2,35µM,0,0,0,0,0
CCOc1ccc(S(=O)(=O)c2c(C(=O)c3ccc(C)c(C)c3)cnc3ccccc23)cc1,0,-,-,-,-,-
Nc1ccc2oc(=O)c3ccccc3c2c1,0,0,0,0,0,0
Cc1c(CNCc2ccc(Cl)cc2)c(C(=O)O)c(C)n1Cc1ccc(F)cc1,0,-,-,-,-,-
CCN1CCCc2cc(CN(CCN3CCOCC3)C(=O)Nc3ccc(C)c(C)c3)ccc21,11µM,0,0,0,0,0
N#Cc1cc2nc(O)c(O)nc2cc1[N+](=O)[O-],-,0,-,0,-,0
Cc1cccc(-c2nc(CS(=O)CC(=O)NCc3ccc(Cl)cc3)c(C)o2)c1 (stereo unspecified),0,-,-,-,-,-
Nc1n[nH]c2ccccc12,3.5µM,0,0,0,0,0
Cc1ccc(/C=N\Nc2nc3ccc(Cl)cc3[nH]2)o1,6.3µM,0,0,0,0,0
O=C(O)/C=C/C(=O)Nc1ccc(C(=O)c2ccccc2)cc1,0,0,0,0,0,0
CC(C)(C)C(=O)OCCNc1nc(-c2ccccc2)nc2ccccc12,0,0,0.89µM,0,0,0
C=C(C)c1cccc(C(C)(C)NC(=O)Nc2cccnc2)c1,0,-,22µM,-,-,-
CC(NC(=O)C1CCN(S(=O)(=O)c2ccc3nc4c(c(C(=O)O)c3c2)CCCC4)CC1)c1ccccc1 (stereo unspecified),0,-,0,-,-,-
CCOC(=O)N1CCC(N2Cc3cccc(C(=O)Nc4ccc(OC)c(OC)c4)c3C2=O)CC1,0,0,0,0,0[15.4 µM],0
CSc1ccc2c(c1)C(N1CCN(C)CC1)Cc1ccccc1S2 (stereo unspecified),0,0,18µM!,0,-,0
CC(=O)c1ccc(N2CCN(C(=O)CCC(=O)c3cccs3)CC2)cc1,0,0,0,0,0,0
